According to PubChem BioAssay (NCATS):
Inconclusive results are not listed. The list shows a part of the results. Activity calls are given as the source filed them. Unless noted, the call rests on the fitted dose curve; in most records, active means well fitted curve in the direction sought with a large enough effect; inconclusive means small, poorly fitted or top-dose-only effect, or another doubt; inactive means no such curve, though single readings can be large; an effect the other way counts as inactive or inconclusive.

Tests used:
[1] = target: Rap guanine nucleotide exchange factor 3 (Homo sapiens) (UniProt O95398); test: Confirmatory qHTS for antagonist of cAMP-regulated guanine nucleotide exchange factor 3 (EPAC1) (AID 1645880); further: nearly all actives have a fitted effect of over 55% in size; further: potency means the concentration at half of the fitted maximal effect
Sequence of Rap guanine nucleotide exchange factor 3 (Homo sapiens) (O95398 whole entry, looked up): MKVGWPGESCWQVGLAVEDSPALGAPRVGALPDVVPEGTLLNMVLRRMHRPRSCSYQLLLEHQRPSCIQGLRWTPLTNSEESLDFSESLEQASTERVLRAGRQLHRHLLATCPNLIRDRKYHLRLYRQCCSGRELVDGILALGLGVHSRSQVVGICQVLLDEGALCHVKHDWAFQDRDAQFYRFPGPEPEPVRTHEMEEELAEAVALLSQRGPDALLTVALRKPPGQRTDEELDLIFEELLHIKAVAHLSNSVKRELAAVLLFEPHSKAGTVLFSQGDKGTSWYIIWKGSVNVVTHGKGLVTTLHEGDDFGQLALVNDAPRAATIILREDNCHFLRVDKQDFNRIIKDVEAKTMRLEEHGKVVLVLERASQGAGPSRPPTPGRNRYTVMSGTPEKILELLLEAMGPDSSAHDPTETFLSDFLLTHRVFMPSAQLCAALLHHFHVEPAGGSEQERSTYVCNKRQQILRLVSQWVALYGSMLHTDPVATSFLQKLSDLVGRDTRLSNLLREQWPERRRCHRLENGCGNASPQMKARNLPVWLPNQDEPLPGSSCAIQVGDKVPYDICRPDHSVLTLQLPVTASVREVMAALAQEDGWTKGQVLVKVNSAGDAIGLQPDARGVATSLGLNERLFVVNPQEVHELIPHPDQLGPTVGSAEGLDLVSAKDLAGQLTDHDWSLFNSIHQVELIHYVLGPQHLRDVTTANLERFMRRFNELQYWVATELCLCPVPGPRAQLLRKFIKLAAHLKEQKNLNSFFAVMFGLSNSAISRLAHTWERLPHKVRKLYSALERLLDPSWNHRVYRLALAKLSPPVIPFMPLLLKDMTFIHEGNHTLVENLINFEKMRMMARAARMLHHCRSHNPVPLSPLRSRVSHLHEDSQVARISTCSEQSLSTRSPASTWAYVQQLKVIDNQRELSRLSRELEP
Procedure, shortened: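 Nucleotide exchange uses 100 nM EPAC1, 250 nM RAP1B-BODIPY-GDP and 50 uM GDP, with compounds in a concentration-titration series. After 5 min at room temperature, fluorescence (480 nm ex/540 nm em) is read every 5 min for 30 min. Data are normalized to control ATA and DMSO.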

[2] = target: Rap guanine nucleotide exchange factor 4 (Homo sapiens) (UniProt Q8WZA2); test: Confirmatory qHTS for agonist of cAMP-regulated guanine nucleotide exchange factor 4 (EPAC2) (AID 1645884);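 further: nucleotide exchange releases bodipy-GDP from Rap1 and this lowers its fluorescence; nearly all actives have a fitted effect of over 65% in size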; further: potency means the concentration at half of the fitted maximal effect; on activation: on the % scale 0 is the no-effect control and ±100 the full control effect
Sequence of Rap guanine nucleotide exchange factor 4 (Homo sapiens) (Q8WZA2 whole entry, looked up): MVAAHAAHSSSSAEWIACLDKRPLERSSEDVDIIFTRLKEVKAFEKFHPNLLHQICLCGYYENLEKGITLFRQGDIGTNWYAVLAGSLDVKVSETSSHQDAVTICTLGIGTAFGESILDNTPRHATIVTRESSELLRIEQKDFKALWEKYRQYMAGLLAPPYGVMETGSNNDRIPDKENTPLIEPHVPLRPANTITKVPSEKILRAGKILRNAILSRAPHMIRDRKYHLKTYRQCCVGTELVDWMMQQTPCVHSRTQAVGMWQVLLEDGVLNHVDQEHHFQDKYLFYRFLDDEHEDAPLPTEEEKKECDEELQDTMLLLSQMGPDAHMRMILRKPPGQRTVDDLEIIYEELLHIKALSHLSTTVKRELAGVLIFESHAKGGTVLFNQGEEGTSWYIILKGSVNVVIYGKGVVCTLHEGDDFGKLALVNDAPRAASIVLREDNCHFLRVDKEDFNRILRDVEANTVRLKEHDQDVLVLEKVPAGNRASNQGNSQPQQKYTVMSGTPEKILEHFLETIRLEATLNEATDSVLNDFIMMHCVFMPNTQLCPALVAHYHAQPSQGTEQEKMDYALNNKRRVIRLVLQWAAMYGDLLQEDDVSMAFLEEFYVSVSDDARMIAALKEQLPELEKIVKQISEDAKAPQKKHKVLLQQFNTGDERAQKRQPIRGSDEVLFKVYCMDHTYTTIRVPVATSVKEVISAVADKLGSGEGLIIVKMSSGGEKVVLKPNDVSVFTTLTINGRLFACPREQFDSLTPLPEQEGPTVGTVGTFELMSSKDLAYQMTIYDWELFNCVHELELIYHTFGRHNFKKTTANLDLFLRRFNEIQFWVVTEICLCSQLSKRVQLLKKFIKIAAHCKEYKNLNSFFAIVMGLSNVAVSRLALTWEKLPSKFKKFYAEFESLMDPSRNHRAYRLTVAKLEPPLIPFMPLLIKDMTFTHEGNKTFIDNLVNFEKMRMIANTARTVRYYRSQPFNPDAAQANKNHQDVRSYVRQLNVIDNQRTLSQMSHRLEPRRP

[3] = target: Rap guanine nucleotide exchange factor 4 (Homo sapiens) (UniProt Q8WZA2); test: Confirmatory qHTS for antagonist of cAMP-regulated guanine nucleotide exchange factor 4 (EPAC2) (AID 1645885); further: nearly all actives have a fitted effect of over 25% in size; further: potency means the concentration at half of the fitted maximal effect; on activity change, negative = inhibition: on the % scale 0 is the no-effect control and ±100 the full control effect
[4] = target: Rap guanine nucleotide exchange factor 3 (Homo sapiens) (UniProt O95398); test: Counterscreen qHTS for antagonist of cAMP-regulated guanine nucleotide exchange factor 3 (EPAC1) (AID 1645888);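 further: fluorescence loss as bound BODIPY-GDP is released from Rap1B; % of control where 0% means no effect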
Procedure, shortened: (§1)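 Measured: fluorescence of BODIPY-GDP bound to Rap1B, which falls as exchange proceeds. Conditions include 50 uM competing GDP, 5 and 30 min reads, and a later cAMP challenge for antagonist detection.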

[5] = target: Rap guanine nucleotide exchange factor 3 (Homo sapiens) (UniProt O95398); test: Confirmatory qHTS for agonist of cAMP-regulated guanine nucleotide exchange factor 3 (EPAC1) (AID 1645881); further: nearly all actives have a fitted effect of over 75% in size; further: potency means the concentration at half of the fitted maximal effect;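 on activation: EPAC1 catalysed release of BODIPY-GDP from Rap1B seen as fluorescence loss; 100% = effect of cAMP agonist control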
[6] = target: Rap guanine nucleotide exchange factor 3 (Homo sapiens) (UniProt O95398); test: Counterscreen qHTS for agonist of cAMP-regulated guanine nucleotide exchange factor 3 (EPAC1) (AID 1645889); further: nearly all actives have a fitted effect of over 40% in size; further: potency means the concentration at half of the fitted maximal effect; on activation: % of control where 0% means no effect
Procedure, shortened: as §1

[7] = target: Cytochrome P450 3A4 (Homo sapiens) (UniProt P08684); test: qHTS Assay for Activators of Cytochrome P450 3A4 (AID 885); further: nearly all actives have a fitted effect of over 65% in size
Sequence of Cytochrome P450 3A4 (Homo sapiens) (P08684 whole entry, looked up): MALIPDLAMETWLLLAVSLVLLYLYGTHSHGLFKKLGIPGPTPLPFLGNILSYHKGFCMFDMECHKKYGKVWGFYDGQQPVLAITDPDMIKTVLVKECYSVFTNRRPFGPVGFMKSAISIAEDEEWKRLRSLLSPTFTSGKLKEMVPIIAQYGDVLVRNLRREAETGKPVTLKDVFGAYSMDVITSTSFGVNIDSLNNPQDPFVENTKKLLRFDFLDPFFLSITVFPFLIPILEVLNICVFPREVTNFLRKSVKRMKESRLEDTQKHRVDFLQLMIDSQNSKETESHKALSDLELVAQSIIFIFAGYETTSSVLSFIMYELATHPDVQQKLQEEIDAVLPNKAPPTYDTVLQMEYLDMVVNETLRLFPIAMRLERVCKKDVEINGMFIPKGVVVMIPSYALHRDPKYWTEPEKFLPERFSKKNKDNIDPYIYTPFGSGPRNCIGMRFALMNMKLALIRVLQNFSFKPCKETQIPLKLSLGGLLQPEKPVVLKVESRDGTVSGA
Procedure, shortened: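 Steps: enzyme/substrate mix dispensed; compound added, 10 min RT; NADPH regeneration solution added, 60 min RT; luciferin detection buffer stops reaction; 20 min later luminescence measured.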

[8] = Confirmation and Secondary Assay for Modulators of Hemoglobin Beta Chain Splicing at IVS2 654 locus (AID 910);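 further: per-well total GFP intensity by laser scanning cytometry after 2-day treatment; % of control where 0% means no effect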
Procedure, shortened: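 HeLa cells stably carrying EGFP interrupted by mutant beta-globin IVS2-654 intron (CMV-driven) were treated with compound for 2 days at 37C; corrected splicing was scored as total peak GFP intensity per well (488 nm excitation, 500-520 nm emission).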

[9] = Confirmation and Secondary Assay for Modulators of Hemoglobin Beta Chain Splicing at IVS2 705 locus (AID 930);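 further: HeLa cells stably expressing the EGFP-705 splicing reporter; GFP fluorescence per well restored by corrected splicing of the IVS2-705 intron in EGFP; series mostly up to about 46 µM; % of control where 0% means no effect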
Procedure, shortened: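 HeLa EGFP-705 reporter; 500 cells/well, o/n 37C 5% CO2; cpd 2 d; 488 ex/500-520 em laser scan; total peak GFP intensity/well. Ref: 500 nM […] antisense PNA.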

[10] = target: Glutathione peroxidase 1 (Homo sapiens) (UniProt P07203); test: Primary qHTS Assay for Inhibitors of Recombinant Selenoprotein Glutathione Peroxidase 1 (GPX1) (AID 1845191); further: on the % scale 0 is the no-effect control and ±100 the full control effect; nearly all actives have a fitted effect of over 65% in size
Sequence of Glutathione peroxidase 1 (Homo sapiens) (P07203 whole entry, looked up): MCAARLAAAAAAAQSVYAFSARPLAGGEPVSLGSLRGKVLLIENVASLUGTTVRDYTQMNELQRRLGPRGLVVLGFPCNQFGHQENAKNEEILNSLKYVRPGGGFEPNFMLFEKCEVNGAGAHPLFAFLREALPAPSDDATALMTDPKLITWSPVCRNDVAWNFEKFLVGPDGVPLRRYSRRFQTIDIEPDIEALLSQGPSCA
Procedure, shortened: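 Recombinant GPX1 (10 nM final) was preincubated with compound for 30 min at room temperature, then reacted with 1 mM GSH, 0.5 mM CHP, 0.5 mM NADPH and 100 nM glutathione reductase; NADPH fluorescence (340/450 nm) was read at 0 and 15 min.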

[11] = AP1 Signaling Pathway (AID 357; active means well fitted curve in either direction with a large enough effect, not every such curve was filed as active; further: on the % scale 0 is the no-effect control and ±100 the full control effect)
Procedure, shortened: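 ME-180 cells with beta-lactamase reporter under AP-1 response element, stimulated with EC50 EGF; compounds tested in titration series, 5 h at 37 °C. CCF4 substrate added 2.5 h at room temperature; 460/530 nm emission ratio gave %activity and AC50.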

[12] = target: Glucocorticoid receptor (Homo sapiens) (UniProt P04150); test: GR-GFP Redistribution (AID 450;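 active means compounds whose dose series gives a full or clear partial fitted curve of increased nuclear translocation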; further: potency means the concentration at half of the fitted maximal effect); conditions: U2OS GR-GFP nuclear translocation, laser cytometry, 2 h
Sequence of Glucocorticoid receptor (Homo sapiens) (P04150 whole entry, looked up, the tested form may be a part): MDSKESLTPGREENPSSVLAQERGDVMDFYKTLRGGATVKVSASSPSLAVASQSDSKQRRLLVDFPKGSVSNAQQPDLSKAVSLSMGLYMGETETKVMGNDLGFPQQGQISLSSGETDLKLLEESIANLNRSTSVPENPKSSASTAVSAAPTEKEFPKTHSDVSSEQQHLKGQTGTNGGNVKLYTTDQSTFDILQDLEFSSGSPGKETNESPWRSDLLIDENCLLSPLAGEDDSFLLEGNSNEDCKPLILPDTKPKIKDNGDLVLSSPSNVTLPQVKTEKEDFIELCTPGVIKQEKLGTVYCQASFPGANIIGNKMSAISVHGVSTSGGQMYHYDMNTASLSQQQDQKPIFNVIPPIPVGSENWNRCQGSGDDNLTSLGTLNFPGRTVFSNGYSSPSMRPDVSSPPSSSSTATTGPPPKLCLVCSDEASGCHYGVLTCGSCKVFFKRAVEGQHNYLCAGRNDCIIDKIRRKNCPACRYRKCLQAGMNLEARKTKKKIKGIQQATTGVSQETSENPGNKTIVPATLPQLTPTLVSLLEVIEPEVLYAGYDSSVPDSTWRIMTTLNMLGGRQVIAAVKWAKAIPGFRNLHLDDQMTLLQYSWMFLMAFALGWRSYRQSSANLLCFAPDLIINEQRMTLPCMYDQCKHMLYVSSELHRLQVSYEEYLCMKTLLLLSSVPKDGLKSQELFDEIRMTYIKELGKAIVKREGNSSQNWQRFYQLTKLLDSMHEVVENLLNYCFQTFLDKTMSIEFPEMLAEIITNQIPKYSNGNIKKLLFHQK

[13] = target: Glucocorticoid receptor (Homo sapiens) (UniProt P04150); test: GR-EFC Redistribution (AID 451; calls by dose curve; further: potency means the concentration at half of the fitted maximal effect); conditions: CHO-K1 GR-EFC translocation, beta-gal luminescence, 2 h
Procedure, shortened: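 CHO-K1 cells stably expressing nuclear-localized β-gal enzyme acceptor and GR fused C-terminally to the enzyme donor fragment; ligand-driven nuclear translocation restores β-gal by complementation. Compounds titrated up to 46 uM final, 2 h at 37 °C; luminescence read.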

[14] = target: Mitogen-activated protein kinase 10 (Mus musculus) (UniProt Q61831); test: JNK3 AlphaScreen Assay (AID 530; active means well fitted curve in either direction with a large enough effect, not every such curve was filed as active;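 further: kinase came from lysate of stimulated human HepG2 cells; signal reports phosphorylation of biotinylated GST-cJun 1-79 at Ser73 with 10 µM ATP; series mostly up to about 57 µM; on the % scale 0 is the no-effect control and ±100 the full control effect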)
Procedure, shortened: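 JNK3 came from HepG2 lysates pre-activated with IL-1beta and TNF-alpha and phosphorylated biotinylated GST-cJun (1-79) at 10 uM ATP, pH 7.6, room temperature. Compounds were titrated. AlphaScreen signal used anti-phospho-cJun (Ser73) antibody.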

[15] = target: 3',5'-cyclic-AMP phosphodiesterase 4B (Homo sapiens) (UniProt Q07343); test: qHTS Assay for Inhibitors of PDE-IV (AID 607; active means well fitted activation curve with a large enough effect in the main read-out, with a control signal flat, not every such curve was filed as active; further: % of control where 0% means no effect)
Procedure, shortened: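 The readout is membrane depolarisation from a cAMP-sensing CNG channel, detected with a potential dye at ex 535/em 590. Cells were HEK293-derived (endogenous PDE-IV) at 1000 cells/well, titrated up to 22.9 uM final.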

[16] = target: Cytochrome P450 2C9 (Homo sapiens) (UniProt P11712); test: qHTS Assay for Inhibitors and Substrates of Cytochrome P450 2C9 (AID 883); further: potency means the concentration at half of the fitted maximal effect; nearly all actives have a fitted effect of over 60% in size
Sequence of Cytochrome P450 2C9 (Homo sapiens) (P11712 whole entry, looked up): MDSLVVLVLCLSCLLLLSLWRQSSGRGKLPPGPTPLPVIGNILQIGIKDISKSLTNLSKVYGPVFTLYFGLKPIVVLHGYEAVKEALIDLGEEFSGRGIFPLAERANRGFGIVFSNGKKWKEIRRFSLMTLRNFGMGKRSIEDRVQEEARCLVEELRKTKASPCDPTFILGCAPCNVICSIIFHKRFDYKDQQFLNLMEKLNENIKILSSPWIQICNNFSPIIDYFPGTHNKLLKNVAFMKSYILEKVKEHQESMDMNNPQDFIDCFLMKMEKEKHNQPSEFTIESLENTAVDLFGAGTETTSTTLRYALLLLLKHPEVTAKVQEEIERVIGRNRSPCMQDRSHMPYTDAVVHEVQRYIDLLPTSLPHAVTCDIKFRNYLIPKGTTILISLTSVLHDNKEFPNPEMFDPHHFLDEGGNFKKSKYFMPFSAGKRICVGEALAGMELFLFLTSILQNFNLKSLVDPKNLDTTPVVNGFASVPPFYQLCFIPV
Procedure, shortened: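 CYP2C9 deoxyluciferin hydroxylation, 37C, 60 min with NADPH regeneration; 10nM enzyme, 100uM Luciferin-H (KM). Glo detection reagent stopped reaction; luminescence normalized to sulphaphenazole (57uM) full inhibition.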

[17] = target: DNA polymerase kappa (Homo sapiens) (UniProt Q9UBT6); test: qHTS for Inhibitors of Polymerase Kappa: Confirmatory Assay for Cherry-picked Compounds (AID 720501); conditions: purified Pol-kappa, fluorescent strand-displacement substrate; further: potency means the concentration at half of the fitted maximal effect
Sequence of DNA polymerase kappa (Homo sapiens) (Q9UBT6 whole entry, looked up): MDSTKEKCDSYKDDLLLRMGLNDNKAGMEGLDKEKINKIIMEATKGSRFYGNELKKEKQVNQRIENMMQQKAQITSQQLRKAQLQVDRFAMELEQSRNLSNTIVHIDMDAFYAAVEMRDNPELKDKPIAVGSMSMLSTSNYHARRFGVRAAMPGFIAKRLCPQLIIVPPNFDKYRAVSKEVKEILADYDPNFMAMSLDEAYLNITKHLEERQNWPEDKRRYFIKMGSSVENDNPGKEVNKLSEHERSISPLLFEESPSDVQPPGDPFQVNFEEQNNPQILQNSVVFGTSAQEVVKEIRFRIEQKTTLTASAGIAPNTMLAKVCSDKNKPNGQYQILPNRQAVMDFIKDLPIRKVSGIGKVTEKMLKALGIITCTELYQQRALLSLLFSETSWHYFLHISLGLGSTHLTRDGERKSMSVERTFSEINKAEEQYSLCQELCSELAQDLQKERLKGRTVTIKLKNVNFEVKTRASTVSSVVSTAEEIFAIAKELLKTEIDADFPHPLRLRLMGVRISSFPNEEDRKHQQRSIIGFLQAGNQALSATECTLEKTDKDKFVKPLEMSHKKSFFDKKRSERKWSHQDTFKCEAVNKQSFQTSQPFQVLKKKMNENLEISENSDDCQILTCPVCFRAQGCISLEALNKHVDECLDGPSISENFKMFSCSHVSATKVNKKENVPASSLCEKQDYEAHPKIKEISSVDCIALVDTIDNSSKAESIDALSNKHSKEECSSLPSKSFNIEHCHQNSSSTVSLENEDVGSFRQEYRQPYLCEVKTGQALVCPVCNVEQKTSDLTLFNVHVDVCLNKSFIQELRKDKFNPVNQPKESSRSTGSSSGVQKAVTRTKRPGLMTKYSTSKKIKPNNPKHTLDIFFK
Procedure, shortened: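 Human Pol-kappa, dispensed at 10 nM, was preincubated with compounds for 15 min at room temperature. Reactions were started with primer/template substrate (50 nM final) carrying a TAMRA reporter strand and BHQ-2-quenched template, and fluorescence (ex 525/em 598 nm) was read at 0 and 10 min.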

[18] = target: DNA polymerase eta (Homo sapiens) (UniProt Q9Y253); test: qHTS for Inhibitors of Polymerase Eta: Confirmatory Assay for Cherry-picked Compounds (AID 720502); conditions: Pol eta primer extension, TAMRA/BHQ fluorescence, 10 min; further: potency means the concentration at half of the fitted maximal effect
Procedure, shortened: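 Human Pol eta (10 nM) was preincubated with compounds for 15 min at room temperature before adding 50 nM (final) DNA substrate: primer plus TAMRA reporter strand annealed to a BHQ-2-labeled template. Fluorescence (ex 525/em 598 nm) was read at 0 and 10 min.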

[19] = target: Cytochrome P450 3A4 (Homo sapiens) (UniProt P08684); test: qHTS Assay for Inhibitors and Substrates of Cytochrome P450 3A4 (AID 884); further: potency means the concentration at half of the fitted maximal effect; nearly all actives have a fitted effect of over 50% in size
Procedure, shortened: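 20 nM human CYP3A4 with 25 uM Luciferin-PPXE (at KM) in 200 mM KPO4, preincubated 10 min with compound; NADPH regeneration started a 60 min RT reaction. Luciferin detected by luminescence, normalized to 57 uM ketoconazole as full inhibition.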

[20] = target: DNA dC->dU-editing enzyme APOBEC-3G (Homo sapiens) (UniProt Q9HC16); test: qHTS for inhibitors of Vif-A3G interactions: Validation (AID 588379); further: 0% is about no effect
Procedure, shortened: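 HeLa cells stably expressing Vif and A3G-eYFP, 700 cells/well, incubated overnight at 37 deg C, then exposed to compound overnight at 37 deg C. Inhibition of Vif-mediated degradation read as increased yellow fluorescence (Ex 488/Em 500-530) by laser-scanning cytometry.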

[21] = target: Tumor susceptibility gene 101 protein (Homo sapiens) (UniProt Q99816); test: qHTS Assay for Iinhibitors of HIV-1 Budding by Blocking the Interaction of PTAP/TSG101: Hit Validation (AID 651600); further: potency means the concentration at half of the fitted maximal effect; nearly all actives have a fitted effect of over 70% in size
Procedure, shortened: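 FITC-PTAP peptide (50 nM final) binding to Tsg101 binding domain (10 uM final) was measured by polarization after 20 min at r.t. with compounds, in 10 mM HEPES pH 7.5 buffer with 0.15 M NaCl and 0.01% Tween 20.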

O=c1[nH]c(=S)n(-c2ccccc2F)c(O)c1C=Nc1ccc(N2CCOCC2)cc1
inactive: Potency [1] | activation [2] 4.59% [at 17.1 µM, percent relative to cAMP agonist control] | activity change, negative = inhibition [3] -15.3% [at 12.7 µM] | activity change, negative = inhibition [4] -4.47% [at 30.8 µM]

Cc1cc(/C=C2/C(=O)NC(=O)N(Cc3ccco3)C2=O)c(C)n1-c1ccccc1O
active: Potency [1] 44.7 µM | Potency [3] 0.19 µM
inactive: Potency [5] | activation [2] 11.8% [at 17.1 µM, percent relative to cAMP agonist control] | activation [6] 17.9% [at 30.8 µM]

CC(C)=CCCC1(C)C=Cc2c(O)c3c(c(CC=C(C)C)c2O1)OC12C(=CC4CC1C(C)(C)OC2(C/C=C(/C)C(=O)O)C4=O)C3=O (stereo unspecified)
inactive: Potency [7] | Potency [8] | Potency [9] | Potency [5] | Potency [2] | Potency [10]
active: Potency [1] 19.8 µM

CC(C)c1ccc(C(c2c(O)c3ccccc3oc2=O)c2c(O)c3ccccc3oc2=O)cc1
inactive: outcome [11] | Potency [12] > 46 µM | Potency [13] > 9.22 µM | activity change, negative = inhibition [14] -6.98% [at 11.4 µM] | Potency [15] | Potency [5] | Potency [2] | Potency [3]
active: Potency [16] 3.16 µM | Potency [1] 15.1 µM

COC(=O)C1=C(c2cc3ccccc3s2)C[C@@H]2CC[C@H]1N2C(=O)NCc1ccc(C(F)(F)F)cc1
inactive: Potency [1] | Potency [5] | Potency [2] | Potency [3] | Potency [6]

O=C1NC(=O)N(Cc2ccco2)C(=O)/C1=C\c1ccc(-c2ccc(F)cc2)o1
inactive: Potency [5] | activation [2] -0.903% [at 17.1 µM, percent relative to cAMP agonist control] | activity change, negative = inhibition [3] -6.14% [at 12.7 µM] | activation [6] 11.1% [at 30.8 µM]
active: Potency [17] 42.3 µM | Potency [18] 47.8 µM | Potency [1] 22.4 µM

COc1ccc(CN2C(=O)NC(=O)/C(=C/c3ccc([N+](=O)[O-])s3)C2=O)cc1
inactive: Potency [5] | Potency [2] | outcome [4]
active: Potency [1] 9.53 µM

CCCCCC1C(=O)O[C@H](C)[C@@H](NC(=O)c2cccc(NC=O)c2O)C(=O)OC(C)C1OC(=O)CC(C)C (stereo partly specified)
inactive: Potency [7] | Potency [8] | Potency [9] | Potency [1] | Potency [5] | Potency [2]
active: Potency [19] 7.94 µM

O=Cc1c(C(=O)O)n(Cc2ccc(Cl)cc2)c2ccccc12
active: Potency [3] 42.6 µM | Potency [6] 15.8 µM
inactive: Potency [1] | Potency [5] | Potency [2]

CC(C)CCn1c(=O)c(C(=O)Nc2ccccc2S(N)(=O)=O)c(O)c2ccccc21
active: Potency [1] 75.7 µM
inactive: Potency [5] | Potency [2] | outcome [4] | Potency [6]

COc1ccccc1-n1c(-c2cccs2)nc2ccccc2c1=O
inactive: Potency [1] | Potency [5] | Potency [3] | outcome [4]

O=[N+]([O-])c1ccc(CN2CC=C(c3ccccc3)CC2)cc1
inactive: Potency [1] | Potency [5] | activation [2] 0% [at 17.1 µM, percent relative to cAMP agonist control] | activity change, negative = inhibition [3] 0.463% [at 12.7 µM] | activation [6] 8.24% [at 30.8 µM]

N/C(=N\N=C/c1ccc(-c2ccc(O)c(C(=O)O)c2)o1)N[N+](=O)[O-]
active: Potency [1] 4.78 µM
inactive: Potency [5] | Potency [2] | outcome [4]

Cc1cc(C=C(C#N)C#N)ccc1N1CCCC1
inactive: Potency [1] | outcome [4]
active: Potency [5] 100 µM | Potency [2] 112 µM | Potency [6] 28.2 µM

Cc1cc(OC(C)C(=O)N[C@H](C(=O)O)c2ccccc2)c2c3c(c(=O)oc2c1)CCC3 (stereo partly specified)
inactive: Potency [1] | Potency [5] | Potency [2] | Potency [6]
active: Potency [3] 42.6 µM

O=C(c1ccco1)c1cn(Cc2ccccc2)c2ccccc12
inactive: Potency [1] | Potency [5] | Potency [2] | outcome [4]

CCCCC/C=C\C/C=C\C/C=C\C/C=C\CCCC(=O)Nc1ccc(O)cc1
inactive: Potency [12] > 46 µM | Potency [13] > 46 µM | outcome [14] | Potency [7] | outcome [20] | Potency [1] | Potency [5] | Potency [2] | Potency [3]
active: Potency [16] 5.01 µM | Potency [19] 5.01 µM

CCOC(=O)C1CCCN(c2ccc([N+](=O)[O-])c3nonc23)C1 (stereo unspecified)
active: Potency [5] 112 µM | Potency [2] 100 µM | Potency [6] 39.8 µM
inactive: Potency [1] | Potency [3]

COC1C(C)OC(OC2CC(C)(O)Cc3cc4c(c(O)c32)C(=O)c2c(O)cc3c(c2C4=O)OC2OC3(C)C(O)C(N(C)C)C2O)C(OC)C1(C)OC (stereo unspecified)
inactive: Potency [1] | activation [2] 18.7% [at 17.1 µM, percent relative to cAMP agonist control] | activity change, negative = inhibition [3] 15.2% [at 12.7 µM] | activity change, negative = inhibition [4] 87.2% [at 30.8 µM]

Cc1ccccc1OCC(=O)N1CCN(CCc2ccccn2)CC1
inactive: Potency [1] | Potency [2] | activity change, negative = inhibition [3] 1.52% [at 12.7 µM] | outcome [4]

O=c1cc(C(F)(F)F)c2cc3c4c(c2o1)CCCN4CCC3
active: Potency [21] 0.651 µM | Potency [5] 50.1 µM | Potency [2] 39.8 µM | Potency [3] 60.1 µM
inactive: Potency [1] | outcome [4]
